{
  "source": "PubChem BioAssay (NCATS)",
  "note": "Values joined by “and” are separate entries in the source; they are usually repeats but may differ in a detail not shown here. Identical values can stand only once. Records with an inconclusive call do not appear. A number with no mark means an inactive call. Active and inactive are the calls of the source. Calls follow the shape of the dose curve; as a rule, active = well fitted cell-killing curve with a large enough effect; inconclusive = small, poorly fitted or top-dose-only effect, or effect the other way; inactive = no such curve, though single readings can be large or run the other way. Potency is read from the fitted curve at half-maximal effect.",
  "data": [
    {"assay": "Viability qHTS for spleen associated tyrosine kinase inhibitor (SYKi) drug resistant MV4-11 cells (AID 1963824); also: nearly all actives have a fitted effect of over 35% in size", "details": "SYKi-resistant MV4-11 viability, CellTiter-Glo, 72 h; series mostly up to 45 µM", "from_the_text": "Department of Medicine, Hematology/Oncology\nUniversity Hospital Frankfurt, Germany.\nTrials have shown promising clinical activity of the selective SYK inhibitor entospletinib in patients with high expressing HOXA9/MEIS1 acute leukemias. As the development of resistance mechanisms is a common problem in the use of targeted drugs, we performed a chemical library screen to identify drug sensitivities in SYK inhibitor resistant AML cells. […] Glucocorticoids are potent immunosuppressants which work in part by inhibiting the transcription of cytokine genes.\nDescribed herein is a viability screen to look for activity in the SYK inhibitor drug resistant cell line against four NCATS compound libraries (MIPE 5.0, NPC, NPACT, and Kinase) totaling 11372 compounds. Active hits were reacquired for confirmation and further secondary assay testing.\nSEQUENCE No. (e.g., 1, 2, 3, etc.); […] (e.g., Cells, Incubation, Reagent, etc.); VALUE; DESCRIPTION.\n1; Media; 2uL; white, solid-bottom Corning assay plate.\n2; Compounds; 23nL; Echo acoustic dispenser.\n3; Cell; 5uL; 500 cells per well.\n4: Incubation; 72hr; 37 C, 5% CO2, 95% humidity.\n5; Reagent; 3uL; CellTiter-Glo reagent (Promega).\n6; Incubation; 10min; room temperature.\n7; Detection; Luminescence; ViewLux plate reader (PerkinElmer).\nNOTES (numbers refer to Sequence numbers above\n1. Quantitative high-throughput screening (qHTS) of small molecule compounds was conducted on drug resistant SYKi MV4-11 cell line.\n2. Twenty-three nanoliter of small molecule compounds were added to each assay plates using the Echo acoustic dispenser (Beckman Coulter).\n3. Cells were seeded into the assay plates at a final density of 500 cells in 5uL of media per well using the Multidrop Combi dispenser.\n4. Plates were covered with stainless steel gasketed lids and incubated for 72 hours at standard cell culture conditions.\n5. Viability was assessed by adding 3uL of CellTiter-Glo detection reagent (Promega).\n6. Plates were covered with gasket lids and incubated for 10 minutes at room temperature.\n7. Luminescence was measured on a ViewLux plate reader (PerkinElmer).", "values": [
      {"compound": "COC(=O)C1=C(C)NC(C)=C(C(=O)O[C@@H]2CCCN(Cc3ccccc3)C2)[C@@H]1c1cccc([N+](=O)[O-])c1", "Potency": "15 µM (active) and 13 µM (active)"},
      {"compound": "CCC(C)C1NC(=O)C2CCCN2C(=O)C(NC(C)=O)C(C)OC(=O)C(Cc2ccc(OC)cc2)N(C)C(=O)C2CCCN2C(=O)C(C(C)C)NC1=O", "note": "(stereo not given)", "Potency": "inactive"},
      {"compound": "Cn1cc(C2=C(c3coc4ccccc34)C(=O)NC2=O)c2cc(Br)ccc21", "Potency": "7.31 µM (active)"},
      {"compound": "CC(=O)N[C@@H](CCC(=O)O)C(=O)O", "Potency": "inactive"},
      {"compound": "CCCCCN(CCCCC)C(=O)C(CCC(=O)O)NC(=O)c1ccc(Cl)c(Cl)c1", "note": "(stereo not given)", "Potency": "inactive"},
      {"compound": "CNc1nc(Nc2cnn([C@H]3CCN(C4COC4)C[C@@H]3F)c2Cl)ncc1C(F)(F)F", "Potency": "1.86 µM (active)"},
      {"compound": "COC(=O)c1ccc(=O)c2nc3/c(=C/O)c(O)cc(=O)c3[nH]c12", "Potency": "inactive"},
      {"compound": "COc1ccnc(CS(=O)c2nc3cc(OC(F)F)ccc3[nH]2)c1OC", "note": "(stereo not given)", "Potency": "inactive"},
      {"compound": "CSC(=O)OCC1=C[C@@H]2OC(=O)C3=CO[C@@H](O[C@@H]4O[C@H](CO)[C@@H](O)[C@H](O)[C@H]4O)[C@H]1[C@@H]32", "Potency": "inactive"},
      {"compound": "CC(=O)OC1CC(C)C2(CCC3(CC(=O)OC3O)O2)C2(C)CCCC(C)(C)C12", "note": "(stereo not given)", "Potency": "10 µM (active)"},
      {"compound": "O[C@@H](COc1cccc2ncccc12)CN1CCN(C2c3ccccc3[C@@H]3[C@H](c4ccccc42)C3(F)F)CC1", "note": "(stereo not given in full)", "Potency": "6.61 µM (active) and 9.2 µM (active)"},
      {"compound": "COc1cc2c(cc1-c1c(C)noc1C)ncc1[nH]c(=O)n([C@H](C)c3ccccn3)c12", "Potency": "0.259 µM (active)"},
      {"compound": "CCS(=O)(=O)N(Cc1cccnc1)c1cccc(-c2ccc(C#N)cc2)c1", "Potency": "20.6 µM (active)"},
      {"compound": "O=C(Nc1ccn(Cc2c(F)cccc2C(F)(F)F)n1)c1c(F)cccc1F", "viability, % of control": "91.5% [at 9.25 µM]"},
      {"compound": "Nc1c(I)cc(I)c(C(=O)N(CCC(=O)O)c2ccccc2)c1I", "Potency": "inactive"},
      {"compound": "CCCCc1nc2cc(/C=C/C(=O)NO)ccc2n1CCN(CC)CC", "Potency": "291 nM (active) and 468 nM (active)"},
      {"compound": "COc1cc(Nc2ncc(F)c(Nc3ccc4c(n3)N(COP(=O)(O)O)C(=O)C(C)(C)O4)n2)cc(OC)c1OC", "Potency": "130 nM (active) and 461 nM (active) and 148 nM (active)"},
      {"compound": "C=C1CC2[C@@]3(C)C=CC(=O)C(C)(C)C3=C(O)C(=O)[C@@]2(C)C2(C(=O)OC)C(=O)C(C)OC(=O)[C@@]12C", "note": "(stereo not given in full)", "Potency": "10 µM (active)"},
      {"compound": "CC(C)C[C@H](NC(=O)CNC(=O)c1cc(Cl)ccc1Cl)B(O)O", "Potency": "0.0934 µM (active)"},
      {"compound": "CC(C[N+](C)(C)C)OC(N)=O", "note": "(stereo not given)", "Potency": "inactive"},
      {"compound": "COC(=O)C1=C(C)NC(C)=C(C(=O)OC)C1c1ccccc1[N+](=O)[O-]", "Potency": "11.9 µM (active)"},
      {"compound": "CC[C@H](CO)Nc1nc(NCc2ccc(-c3ccccn3)cc2)c2ncn(C(C)C)c2n1", "Potency": "0.259 µM (active)"},
      {"compound": "C/C(=C\\CO)CC/C=C(\\C)C(=O)O[C@@H]1O[C@H](CO)[C@@H](O)[C@H](O)[C@H]1O", "Potency": "inactive"},
      {"compound": "CN1CCC(c2c(O)cc(O)c3c(=O)cc(-c4ccccc4Cl)oc23)C1CO", "note": "(stereo not given)", "Potency": "0.59 µM (active)"},
      {"compound": "COc1ccccc1-c1cc(Nc2cccc(CS(N)(=O)=O)c2)ncn1", "Potency": "8.2 µM (active)"},
      {"compound": "Cn1ncnc1COc1nn2c(-c3cc(F)ccc3F)nnc2cc1C(C)(C)C", "Potency": "inactive"},
      {"compound": "CC[N+]1(C/C2=C/CCCCCC2)CCC(NC(=O)C2c3cc(Cl)ccc3Oc3ccc(Cl)cc32)CC1", "note": "(stereo not given)", "Potency": "3.66 µM (active)"},
      {"compound": "c1cn2cc(-c3ccc4cn[nH]c4c3)nc(Nc3ccc(N4CCOCC4)cc3)c2n1", "Potency": "820 nM (active) and 1.32 µM (active)"},
      {"compound": "N#Cc1cc(CN2CCC(Nc3ncnc4sc(Cl)cc34)CC2)ccc1F", "Potency": "13 µM (active)"},
      {"compound": "CNC(=O)c1c(-c2ccc(F)cc2)oc2cc(N(CCO)S(C)(=O)=O)c(C3CC3)cc12", "Potency": "inactive"},
      {"compound": "CCCCCCCCCCCCCC[N+](C)(C)C", "Potency": "1.33 µM (active)"},
      {"compound": "CCc1cccc(CC)c1NC(=O)N1Cc2[nH]nc(NC(=O)c3ccc(N4CCN(C)CC4)cc3)c2C1", "Potency": "1.03 µM (active) and 1.05 µM (active)"},
      {"compound": "CC(C)n1nc(-c2ccc(NC(=O)Nc3cccc(C(F)(F)F)c3)cc2)c2c(N)ncnc21", "Potency": "inactive"},
      {"compound": "C=CCc1ccc(O[C@@H]2O[C@H](CO)[C@@H](O)[C@H](O)[C@H]2O)c(O[C@@H]2O[C@H](CO)[C@@H](O)[C@H](O)[C@H]2O)c1", "Potency": "inactive"},
      {"compound": "NC(=O)c1cnccn1", "Potency": "inactive"},
      {"compound": "CN1C(C(=O)Nc2ccccn2)=C(O)c2sccc2S1(=O)=O", "Potency": "inactive"},
      {"compound": "O=C1Cc2c([nH]c3ccc([N+](=O)[O-])cc23)-c2ccccc2N1", "Potency": "0.502 µM (active)"},
      {"compound": "C=C1CCC(OC(C)=O)C2(C)CC3(O)OC(=O)C(C)=C3CC12", "note": "(stereo not given)", "Potency": "inactive"},
      {"compound": "C#C[C@]1(O)CC[C@H]2[C@@H]3CCC4=Cc5oncc5C[C@]4(C)[C@H]3CC[C@@]21C", "Potency": "8.41 µM (active)"},
      {"compound": "Cc1ccccc1C(=O)c1ccc(Nc2ccc(Br)cc2N)cc1Cl", "Potency": "16.6 µM (active) and 18.4 µM (active)"}
    ]}
  ]
}
